Shown are actives, neighbours in structure and some others; about 3.5% of the full set was active somewhere.
Pf apPOL inh = Pf-apPOL DNA polymerase inhibition; Recombinant Pf-apPOL, molecular beacon fluorescence, 1.5 h; inhibition, % at 10 µM; 0.25% of 210,000 active
mHTT CaM bind = disrupts binding of mutant huntingtin to calmodulin. 3.6% of 190,000 active. AID 1671202. AlphaScreen His-mHTT/GST-CaM binding, luminescence. inhibition, % at 15 µM;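 note: 0% = both proteins with DMSO and 100% = one protein alone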
Starred values were filed as active, the others as inactive. Cut-off read from the data, not from the text of the source: active = inhibition above about 50%; inactive = the rest.

O=[N+]([O-])C1=C(Nc2ccc(Cl)c(Cl)c2)CS(=O)(=O)C1 was read as Pf apPOL inh -3 and mHTT CaM bind 75*.
For CCC(Sc1nc2ccccc2o1)C(=O)Nc1ccc(Cl)cn1 (configuration not stated) the results were Pf apPOL inh -2 and mHTT CaM bind -16.
Screening c1ccc(N=C2C(Nc3ccccc3)=Nc3ccccc32)cc1 returned Pf apPOL inh 0 and mHTT CaM bind 63*.
`COc1ccc(-c2ccc(CN3C(C(C)C)C(=O)N(Cc4cn(Cc5ccco5)nn4)CCS3(=O)=O)cc2)cn1` (configuration not stated) gave Pf apPOL inh -27 and mHTT CaM bind 38.
For COc1ccc(-c2c(C)oc3cc(OCC(=O)c4ccccc4)ccc3c2=O)cc1OC the results were Pf apPOL inh -10 and mHTT CaM bind 0.
`CCOC(=O)c1cccc(NC(=O)N2CC(CC)Oc3ccc(C)cc32)c1` (configuration not stated) gave Pf apPOL inh 1 and mHTT CaM bind -2.
For CC(C)(C)c1ccc(C=C2SC(=S)N(CCC(=O)O)C2=O)cc1 the results were Pf apPOL inh 1 and mHTT CaM bind 34.
For Cc1ccc2c(c1)C1C=CCC1C(c1ccccc1Cl)N2 (configuration not stated) the results were Pf apPOL inh -8 and mHTT CaM bind 83*.
Screening O=C(CCC1CCCN(c2cc(NC3CC3)ncn2)C1)NCCc1cccs1 (configuration not stated) returned Pf apPOL inh -10 and mHTT CaM bind 12.
Screening COc1ccccc1CNS(=O)(=O)c1ccc(OC)c(OC)c1 returned Pf apPOL inh -6 and mHTT CaM bind -2.
CN(CC(=O)NCc1cccnc1)S(=O)(=O)c1ccc2[nH]c3c(c2c1)CCCC3 was read as Pf apPOL inh -5 and mHTT CaM bind 21.
For OC(CNCCc1ccccc1)CN1c2ccccc2Sc2ccccc21 (configuration not stated) the results were Pf apPOL inh -1 and mHTT CaM bind 100*.
Screening CC(C)(C)c1cc(CN2CCC(O)CC2)cc(C(C)(C)C)c1O returned Pf apPOL inh 14 and mHTT CaM bind -4.
Cc1ccc([N+](=O)[O-])cc1-c1ccc(C=C2C(=O)OC(C)(C)OC2=O)o1 was read as Pf apPOL inh 1 and mHTT CaM bind 4.
Screening Cc1ccccc1CNC(=O)c1c(C)sc2c(=O)n(C3CC3)cnc12 returned Pf apPOL inh 1 and mHTT CaM bind 1.
O=C(c1ccncc1)N1CCCC2(C1)Nc1ccccc1NC2=NCc1ccccc1 (configuration not stated) was read as Pf apPOL inh 0 and mHTT CaM bind 24.
Screening O=C(Nc1ccc(Cl)cc1)N(Cc1cccnc1)Cc1ccccc1Cl returned Pf apPOL inh -14 and mHTT CaM bind 2.
`CN1CCN(C(=O)CSc2nc3c(c(C(F)(F)F)c2C#N)CCC3)CC1` gave mHTT CaM bind 62*.
For O=C(Nc1ccc(-c2nc3ccccc3s2)c(O)c1)c1ccccc1 the results were Pf apPOL inh 97* and mHTT CaM bind -13.
For Cc1cc(C(=O)NCCC(=O)NC2CC2)no1 the results were Pf apPOL inh -1 and mHTT CaM bind 1.
Screening N#CC(=Cc1ccc(F)cc1)c1nc(-c2cc3cc(Br)ccc3oc2=O)cs1 returned Pf apPOL inh -6 and mHTT CaM bind -2.
For CCCn1c(=N)c(C(=O)NCCN2CCOCC2)cc2c(=O)n3cccc(C)c3nc21 the results were Pf apPOL inh -1 and mHTT CaM bind 6.
Screening CCCN1CCN(c2ncc3c(n2)CCN(Cc2ccc(N(C)C)cc2)C3)CC1 returned Pf apPOL inh -4 and mHTT CaM bind 53*.
O=C(Cn1cc(-c2ccc(F)cc2)oc1=O)N1CCCCC1 was read as Pf apPOL inh 0 and mHTT CaM bind -6.
Cc1cc(NC(=O)C2CCCN(c3nnc4cccc(C)n34)C2)ccc1F (configuration not stated) was read as Pf apPOL inh -2 and mHTT CaM bind 36.
Screening Cc1ccc(C2C3=C(NCCN=C3c3ccccc3)C(=O)N2c2ccccc2)cc1 (configuration not stated) returned Pf apPOL inh 4 and mHTT CaM bind 80*.
For Cc1ccc2[nH]cc(CCN3CC(C(=O)Nc4ccc(C)c(Cl)c4)CC3=O)c2c1 (configuration not stated) the results were Pf apPOL inh -1 and mHTT CaM bind 86*.
For Clc1ccccc1C1CC(c2ccco2)=Nc2ccccc2S1 (configuration not stated) the results were Pf apPOL inh -2 and mHTT CaM bind 51*.
CCn1ccc2oc(C)c(C(=O)N3CCC(Cc4ccccc4)CC3)c2c1=O was read as Pf apPOL inh 1 and mHTT CaM bind 93*.
For Cc1cc(C)nc(SCCOc2ccc(Cl)cc2)n1 the results were Pf apPOL inh -5 and mHTT CaM bind -108.
Screening CN(C)Cc1cc(Cl)ccc1O returned Pf apPOL inh 2 and mHTT CaM bind -3.
CC(C)(C)CC(=O)NCc1cccnc1-c1ccccc1 was read as Pf apPOL inh -6 and mHTT CaM bind -13.
`N=C1N=NC(c2ccccc2)=CS/C1=C\c1ccc(F)cc1` gave Pf apPOL inh 2 and mHTT CaM bind 59*.
For CC(Cl)C(=O)Nc1c(-c2ccc(C(F)(F)F)cc2)nc2ccccn12 (configuration not stated) the results were Pf apPOL inh -5 and mHTT CaM bind 55*.
`COc1ccc(Cl)cc1NC(=O)N1CCOc2ccccc21` gave Pf apPOL inh -5 and mHTT CaM bind -8.
Screening Clc1cccc(-c2noc(Cn3ccnc3)n2)c1 returned Pf apPOL inh -13 and mHTT CaM bind -2.
Cc1cccc(N2CCN(C(=O)c3cn4c(n3)COCC4)CC2)c1C was read as Pf apPOL inh 0 and mHTT CaM bind 5.
Screening COc1ccc(S(=O)(=O)Nc2cc([N+](=O)[O-])ccc2C)cc1 returned Pf apPOL inh 2 and mHTT CaM bind -6.
`CCOc1ccc(CC(=O)N2CCCn3nc(-c4ccc(Cl)cc4)cc3C2)cc1` gave Pf apPOL inh -8 and mHTT CaM bind 21.
For CCC1CN2C=NC(N3CCN(C(=O)c4nn(C)c5ccccc45)CC3)=CC2=N1 (configuration not stated) the results were Pf apPOL inh 4 and mHTT CaM bind 24.
`O=C(CCc1ccccc1)Nc1ccccc1NC(=O)CCc1ccccc1` gave Pf apPOL inh -10 and mHTT CaM bind 2.
For COc1ccccc1NC1=CC(=NS(=O)(=O)c2ccc(C)cc2)c2ccccc2C1=O the results were Pf apPOL inh 5 and mHTT CaM bind 93*.
